Source: PubChem BioAssay
TDP1 cell noCPT – qHTS for Inhibitors of human tyrosyl-DNA phosphodiesterase 1 (TDP1): qHTS in cells in absence of CPT; DT40 Tdp1-/- hTDP1 cells, no CPT, ATP luminescence, 48 h; Potency, µM (titrated, usually from 46.2 µM), without a hit: top-dose activity change, negative = growth inhibition, usual class: inhibitors; 15% of 420,000 active; AID 686978, 2013; also: % is scaled to controls: 0 for no effect and ±100 for the full control effect; nearly all actives have a fitted effect of over 55% in size
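Cells were dispensed at 400 per well, compounds added by pin tool, plates incubated ≥48 hr at 37 °C, then CellTiter-Glo added for 30 min at room temperature before luminescence reading. Line: DT40 Tdp1-/- complemented with hTDP1; camptothecin omitted.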
TGFb SMAD3 inh – inhibitors of TGF-b signaling. HepG2 CAGA-GFP TGF-b/SMAD3 reporter, GFP fluorescence, 18 h; TGF-beta stimulated, 500 pg/mL final. Potency, µM (top dose mostly 46.1 µM), inactives show at the highest dose activity, negative = inhibition, actives largely listed as inhibitors. 1.2% of 410,000 active; also: % is scaled to controls: 0 for no effect and ±100 for the full control effect; nearly all actives have a fitted effect of over 65% in size
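Using HEPG2 CAGA-GFP reporter cells at 1000 cells/well, we pinned test compounds, stimulated with recombinant TGF-beta (500 pg/mL final) and measured total well GFP after 18 h.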
HT1080NT lethal – kills 2HG-producing HT-1080-NT fibrosarcoma cells; HT-1080-NT fibrosarcoma viability, CellTiter-Glo ATP luminescence, 48 h; AID 686970; Potency, µM (series often up to 46.1 µM), without a hit: at the top dose activity, negative = less viability, usual class: cytotoxic; 1.6% of 360,000 active;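 also: NT is the 2HG producing partner of a matched IDH1 knockdown line; 0% = DMSO-treated cells and -100% = media-only wells without cells; nearly all actives have a fitted effect of over 55% in size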
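750 cells/well, RPMI + 5% FBS; 2 h settle, compound pin-transfer, 48 h at 37 degrees C. CellTiter-Glo 10 min RT, luminescence. Normalized to DMSO and media-only wells.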
HT1080 IDH1KD tx – kills HT-1080 cells with IDH1 knockdown; AID 686971; HT-1080 IDH1 knockdown viability, ATP luminescence, 48 h; Potency, µM (titrated, usually from 46.1 µM), inactives show top-dose activity, negative = toxicity, actives largely listed as cytotoxic; 2% of 360,000 active;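 also: 0% = DMSO wells and -100% = cell-free medium wells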
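After a 2 h attachment period, IDH1KD HT-1080 cells took pin-transferred compound for 48 h at 37 °C; ATP-based luminescence after 10 min room-temperature reagent incubation reported viability.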
DT40 TDP1 CPT – DT40-hTDP1 cell growth loss with CPT. AID 686979. Potency, µM (titrated, usually from 46.2 µM), without a hit: at the top dose activity change, negative = growth inhibition, actives largely listed as inhibitors. chicken DT40 Tdp1-/-;hTDP1 cells + 20 nM CPT, ATP luminescence, 48 h. 12% of 420,000 active; also: % is scaled to controls: 0 for no effect and ±100 for the full control effect; nearly all actives have a fitted effect of over 55% in size
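Cell growth measured by CellTiter-Glo luminescence after a minimum 48 h, 37 C compound exposure with 20 nM CPT in Tdp1-knockout DT40 cells stably expressing hTDP1, seeded 400/well; qHTS titration format.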
HepG2 viability – counter-screen for TGF-b inhibitors: cytotoxicity in HepG2 cells; HepG2 CAGA-GFP viability, ATP luminescence, 18 h; Potency, µM (doses to about 46.1 µM), for the others: top-dose activity change, negative = cytotoxicity, most hits filed as cytotoxic; 0.76% of 410,000 active
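HepG2 CAGA-GFP cells (1000/well, DMEM with 1% FBS) received compound, then TGF-beta at 500 pg/mL final, and were incubated 18 hours at 37 degrees C. Viability was read by CellTiter-Glo luminescence. Media-only wells were set as complete cell-killing and DMSO as no toxicity.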
* hit, by the source's call; ? = inconclusive; . = not tested or not shown; [ ] = remark or other dose. In the library only some 17% were active in any assay of this set; here they are far more common. Calls follow the shape of the dose curve; as a rule, active = well fitted curve in the direction sought with a large enough effect; inconclusive = small, poorly fitted or top-dose-only effect, or another doubt; inactive = no such curve, though single readings can be large; an effect the other way counts as inactive or inconclusive. Potency is read from the fitted curve at half-maximal effect.

SMILES	TDP1 cell noCPT	TGFb SMAD3 inh	HT1080NT lethal	HT1080 IDH1KD tx	DT40 TDP1 CPT	HepG2 viability
COc1ccc(CNC(=O)Nc2nc(C(N)c3ccccc3)cs2)cc1 (configuration not stated)	20.6µM*	-1.2%	?	?	?	-17.0%
Cc1cccc(N2CCN(C(=O)c3c(C)oc4ncnc(N5CCOCC5)c34)CC2)c1C	-21.5%	-13.5%	.	.	0.2%	-3.6%
COc1ccccc1N(CC(O)Cn1ccnc1C)S(=O)(=O)c1ccccc1 (configuration not stated)	-16.0%	4.4%	9.1%	14.3%	-10.1%	-3.8%
O=C(Nc1ccc2c(c1)OCCO2)C(c1ccccc1F)n1c(=O)c(-c2cc3ccccc3[nH]2)nc2ccccc21 (configuration not stated)	18.4µM*	.	?	?	14.6µM*	.
Cc1oc2ncnc(N3CCCCC3)c2c1C(=O)Nc1cccc(F)c1	?	-18.7%	.	.	?	-29.8%
COc1ccc(N2CCN(C(CNC(=O)C(=O)NCCc3ccccc3)c3cccnc3)CC2)cc1 (configuration not stated)	16.4µM*	-29.6%	.	.	14.6µM*	-6.7%
CCN1CCN(C(=O)c2cc(S(=O)(=O)Nc3ccc(S(C)(=O)=O)cc3)ccc2Cl)CC1	-9.0%	-18.6%	-0.2%	12.0%	26.5%	-44.2%
Cc1nn(C)c2c1c(C(F)(F)F)cc(=O)n2CC(=O)N1CCCCC1C (configuration not stated)	?	11.1%	.	.	?	-8.7%
O=CC1=C(N2CCOCC2)/C(=C/c2ccc(Cl)cc2)CC1	20.6µM*	-21.7%	-0.8%	-4.5%	?	-25.1%
COc1cc(=O)n2c(c1C(=O)NC(C)c1ccco1)CCN(C(=O)c1ccnc(Cl)c1)CC2 (configuration not stated)	-1.8%	.	.	.	14.9%[9.04 µM]	.
COc1ccc(NC(=O)CCNS(=O)(=O)c2cccc3nsnc23)c(OC)c1	-11.4%	-1.9%	1.5%	3.8%	10.0%	4.1%
CN(Cc1ccc(C(C)(C)C)cc1)C(=O)C1CCN(C(=O)Nc2ccccc2)CC1	23.1µM*	0.0%	-18.9%	-24.1%	?	-3.3%
CN(C)c1cccc(NC(=O)c2cccc3c(-c4ccc(F)c(F)c4)coc23)c1	20.6µM*	30.2%	29.2%	8.3%	?	-3.0%
CCN(CC)S(=O)(=O)c1cc(Cl)ccc1OC	-15.8%	10.1%	17.2%	9.1%	-28.3%	-1.1%
Cc1ccc(NC(=O)N(CCCN2CCOCC2)Cc2cc3cc4c(cc3[nH]c2=O)OCO4)cc1	?	-13.0%	-7.7%	-5.5%	20.6µM*	-30.8%
CCN(CC)c1ccc2cc(-c3nc4ccccc4n3C)c(=O)oc2c1	1.16µM*	?	?	?	0.651µM*	-11.7%
Cc1ccc(-c2nnc(SCC(=O)N/N=C/c3ccc(C(=O)O)cc3)n2C2CCCCC2)cc1	17.9%	3.0%	-1.9%	-1.4%	-8.9%	1.9%
CC(=O)Nc1ccc(-c2ccnc3c2CC(C)(C(=O)Nc2ccc4c(c2)OCO4)O3)cc1 (configuration not stated)	?	35.5%	?	?	18.4µM*	-0.6%
COc1cccc(-c2cncnc2Nc2ccccc2)c1	?	.	.	.	-25.6%	.
CC(CCc1ccccc1)NC(=O)C(Cc1ccccc1)NC(N)=O (configuration not stated)	-10.9%	0.9%	-0.1%	-11.6%	-17.1%	-7.6%
O=C(c1cc(-c2ccco2)on1)N1CCN(C(c2ccccc2)c2ccccc2)CC1	15.8µM*	?	?	?	15.8µM*	-16.6%
Cc1nc(C(=O)Nc2ccccc2)sc1C(=O)Nc1ccccc1	?	2.3%	-12.8%	2.3%	18.4µM*	-13.8%
O=C(CSc1nnc(-c2ccncc2)o1)N1CCCC1	17.5%	-1.6%	15.1%	11.4%	18.2%	5.2%
CC(C(=O)NCCc1ccc(Cl)cc1)n1c(=O)c2cccn2c2cccnc21 (configuration not stated)	18.4µM*	?	-11.4%	-11.0%	?	-25.1%
CC1(C(=O)Nc2ccc(Cl)c(C(F)(F)F)c2)Cc2c(-c3ccccc3)ccnc2O1 (configuration not stated)	?	?	-2.8%	-5.4%	?	-26.6%
SMILES	TDP1 cell noCPT	TGFb SMAD3 inh	HT1080NT lethal	HT1080 IDH1KD tx	DT40 TDP1 CPT	HepG2 viability
O=c1oc2ccccc2n1CSc1nc2ccccc2s1	13µM*	10.2%	-3.7%	-3.0%	-26.9%	-8.2%
C=CC[C@@H](CC(=O)OC(C)(C)C)C(=O)OC[C@@H]1CCCN1C(=O)[C@@H](CC=C)CC(=O)N(CCO)Cc1ccccc1	?	0.6%	-3.9%	?	?	-2.7%
CN1CCN(S(=O)(=O)c2ccc(N3CCN(c4ccccc4Cl)CC3)nc2)CC1	14.6µM*	17.2%	1.9%[9.24 µM]	-2.6%	20.6µM*	-2.8%
CN1CCN(S(=O)(=O)c2ccc(N3CCN(C(=O)c4ccccc4)CC3)nc2)CC1	?	-13.8%	3.2%	5.8%	-4.8%	-1.4%
O=C1CC/C=C\C[C@@H](CC(=O)N(CCO)Cc2ccccc2)C(=O)N[C@H](Cc2c[nH]c3ccccc23)CO1	?	13.1%	?	10.0%	16.4µM*	4.3%
O=C(c1cc2cc(F)ccc2[nH]1)N1CCN(C(=O)c2ccco2)CC1	20.6µM*	-10.4%	-9.0%	-9.1%	?	-35.1%
CCN(c1ccccc1)S(=O)(=O)c1ccc(C(=O)Nc2cc(C)ccn2)cc1	18.4µM*	-19.8%	10.9%	8.1%	16.4µM*	-15.8%
O=C(Nc1nc2ccc(F)cc2s1)c1cccc(S(=O)(=O)N2CCc3ccccc32)c1	?	-30.3%	-5.5%	-2.2%	-24.6%	-23.5%
CC(C)NC(=O)C(c1ccc(F)cc1)N(C(=O)CCC(=O)Nc1ccccn1)C1CCCC1 (configuration not stated)	-2.4%	-5.2%	5.3%	3.4%	-0.7%	-12.7%
CCOc1cc(C2C(C(=O)Nc3ccccc3)=C(C)Nc3ncnn32)cc(Br)c1O (configuration not stated)	-20.3%	2.7%	.	.	2.1%	3.5%
COc1cc(/C=N\NC(=O)c2ccccc2F)ccc1Oc1ccc([N+](=O)[O-])cn1	4.61µM*	-24.7%	20.6µM*	7.31µM*	4.61µM*	3.2%
COc1cc(C2Nc3cccc4cccc(c34)N2)cc(OC)c1OC(C)=O	23.1µM*	-10.3%	-0.6%	0.4%	?	2.1%
O=C1c2ccccc2C(c2nnnn2Cc2ccccc2)N1Cc1ccc2c(c1)OCO2 (configuration not stated)	-27.6%	.	-0.9%	0.3%	-29.1%	.
O=C1/C(=C/c2cccnc2)Sc2ccccc21	?	?	-18.7%	-16.3%	25.9µM*	-95.3%
